Reference: the supplement of paper PMC6555819

system: VDR:RXRa (NR concentration 270 nM, RXRa partner concentration 90 nM); test: PBM binding z-score (relative to random genomic background probes); higher = stronger binding; sequences stand for … in GC…GCGATTGACAGCGTAGAATGAAGG
Procedure: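 Protein-binding microarray (Agilent 4x180K custom design, double-stranded 60-nt probes: 5' GC cap, 34-nt variable region, 24-nt constant primer region; full probe sequence given). Purified or IVT nuclear receptor:RXRα heterodimers (3:1 NR:RXRα, mostly 270:90 nM) or homodimers were incubated for 1 h in PBS with 2% milk and no ligand, then detected with Alexa488 antibodies. Fluorescence from o1-orientation probes (~5 replicates averaged) was converted to z-scores against 500 random hg19 background probes. Variable regions are seed direct-repeat (DR0–DR5) sites, all their single-nucleotide variants and half-site ablations.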

Sequence | PBM binding z-score
ACTCGGAGGACAAAGGTCAGTGCTACGCCAGTGA | 2.82
CCTAGTTGGTCAAGGTCACACACGCTATAGGTAC | 4.26
CCTTTCGGGTCACTGACAGGTTATAGCATTTGGA | 3.86
CTGGAAAGGTCGGTTGAGGTGAGTATACGGATAA | 2.15
ATCGAAAGCTCGAGGTGAGTATAGAGAAAGGGAA | -0.459
AGAACGAGGTTATTAAGATCAGGGAATTGCGGTC | 2.38
CCGACTGGGGCAAGGTTACCAGAACGCACAGCCA | 0.0138
ATATGTAGGTTAAATCCGGGTCATTCAGGCTATG | 4.63
GGAACGAGGGCATACGAGTTGATAGCATGGCGAT | 2.73
TTACTAAGGTGAGCTGAGGTCGTTGATCCAACTC | 4.42
TCGAGTAGGTTAGTCGGGGTATTCAGCCAACATA | 0.453
GCTGGTAGATCAAGGTTAAGAAAGACTAAGCTAA | 0.201
AGAATGAGATTATTAAGATCAGGGAATTGCGGTC | -0.494
TCATATAGGTAAAAGGTGAAAGGCGGTGTGGTAA | 1.39
CCGACTGGGGCATAACGTTACCATAAGCCAGCCC | -0.52
CGTCCAAGGTCAGAGAGGTCGGTGAATGCCGAGT | 6.24
TCATATAGGTAATACAGGTGAAAGTGGGCATCTA | 1.47
TCAGACAGGTAAAGGTAACTCAGGTACGCAGTCG | 1.44
ATCGAAAGGTCGTAGGTGAGTATACCCACCCGAA | 3.47
ACTAGCAGTCCAAGTTTGGGTCACTCAAACAAAG | 0.754

Sequence | PBM binding z-score
ACAGACAGGTGATGGAGGTAACTCAGGCTATCAT | 0.681
TCTGCTATGTCAGTTGGTCAGCTAACGAGCTGCC | -0.176
ATAATGAGGTTACCAAAGATCAGGGAAACGCTTG | 1.81
GGAACCAGGGCATTCGAGTTGATAGCATGGCGAT | 2.21
TCTGCTAGGTCAACGATGGTCAGGTAATCTGCTA | 1.78
CCTGCTAGGTCATGTTCAGCTAATCTACAGTATG | 1.48
TCTCGGAGGACTCGAAAGGTCAGAGCTCGACATC | 2.4
TGAATGAGGATAAAGATCAGGGAACGTGGCGTCG | -0.375
CCTCCTGGGCCAAGGTCATTGATCAGTCAAAGCA | 2.91
CAGCCTAGGTTAGGGCCAGTATAGGAGGAACGTT | -0.611
CCTACTCGGCCAAAGGTCATTGATTCCAATGCTC | 4.8
GCTGCTAGGTCAGGTTGGTCAGGTAACGGGTACG | 0.625
CATCAAAGTTCAAGGTAACGTAACAGAAAGCAGC | 4.01
TCTATTAGTTGAAGGGGAACCGACGAGTCCGTTT | 1.13
AGAATGAGGTTACCAAAGATCAGGCAAACGCTTG | 1.36
GTACCAAGGTGAATAGGTCGTTTATGAGTAGGCG | 1.07
GCTTACTGGTCAAAGGTTATAGCATGAATAGAAT | 2.42
GGAACGGGGGCAAAGTTGATAGCATCTGTCGACG | 3.25
CTCGAAACGTCGTGCTCAGGTGAGTATACCAAAC | -0.365
GCGACTTGGGCAAAGCAGGTTACCATAAGGTTGG | -0.467
